Targets with a hit are over-represented here; the source holds about 8,800 in all. About 0.5% of all pairs of compound and target were hits. Values without a mark were called inactive.

Holding throughout (assay): log2 fold change, soluble protein after heating vs DMSO (PISA); higher = thermal stabilisation; K562 lysate, 10 uM; active = over 0.2 and 3.5 SD of the protein, either way, in both replicates (recomputed)
Compound in experiment [1]: CC1=C2C(=CC=C1)N=C(N(C2=O)C3=CC=CC=C3C)CN4C=NC5=C(N=CN=C54)N
Summed up: (§1)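 K562 pellets were dounce-homogenised in PBS pH 7.4 containing 1 mM MgCl2, and the crude extract, at 1 mg/mL protein, was exposed to 10 μM compound for 30 min. Aliquots were heated for 3 min across 48°C-58°C, pooled, brought to 0.5% NP-40 at 4°C and spun at 21,000xg for 90 min, with the supernatant taken as soluble protein. TMTpro 16plex LC-MS/MS with equalised channel sums quantified that protein. Values are log-two fold changes in thermal stability relative to solvent controls, taken from duplicates.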

Compound in experiment [2]: c1ccc([C@@H]2C[C@H]2NC2CCNCC2)cc1
An outline of the steps: as §1

Compound in experiment [3]: Cc1sc2c(c1C)C(c1ccc(Cl)cc1)=N[C@@H](CC(=O)OC(C)(C)C)c1nnc(C)n1-2
Summed up: as §1

Compound in experiment [4]: C1=CC=C(C=C1)[C@H](COC2=CC3=C(C=C2)NC(=O)N3)NC(=O)C4=CC=CN(C4=O)CC5=CC(=C(C=C5)F)F
An outline of the steps: as §1

Compound in experiment [5]: CC1=C(SC2=C1C(=N[C@H](C3=NN=C(N32)C)CC(=O)N)C4=CC=C(C=C4)Cl)C
Summed up: as §1

Chain of UniProt Q6NXT4 (Q6NXT4 whole entry, looked up): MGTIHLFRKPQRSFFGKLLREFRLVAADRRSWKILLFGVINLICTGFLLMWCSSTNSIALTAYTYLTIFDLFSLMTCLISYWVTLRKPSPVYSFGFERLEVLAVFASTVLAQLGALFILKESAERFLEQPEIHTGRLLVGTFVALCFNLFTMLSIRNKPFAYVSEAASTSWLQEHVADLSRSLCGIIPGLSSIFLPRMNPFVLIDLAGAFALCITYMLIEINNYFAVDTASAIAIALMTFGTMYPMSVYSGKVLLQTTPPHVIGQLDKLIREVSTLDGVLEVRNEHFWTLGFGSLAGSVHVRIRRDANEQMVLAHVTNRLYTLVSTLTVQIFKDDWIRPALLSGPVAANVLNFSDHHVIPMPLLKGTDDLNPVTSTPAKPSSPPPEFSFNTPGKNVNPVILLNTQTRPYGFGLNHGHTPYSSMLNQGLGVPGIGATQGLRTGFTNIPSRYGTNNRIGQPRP
Chain of UniProt Q8N196 (Q8N196 whole entry, looked up): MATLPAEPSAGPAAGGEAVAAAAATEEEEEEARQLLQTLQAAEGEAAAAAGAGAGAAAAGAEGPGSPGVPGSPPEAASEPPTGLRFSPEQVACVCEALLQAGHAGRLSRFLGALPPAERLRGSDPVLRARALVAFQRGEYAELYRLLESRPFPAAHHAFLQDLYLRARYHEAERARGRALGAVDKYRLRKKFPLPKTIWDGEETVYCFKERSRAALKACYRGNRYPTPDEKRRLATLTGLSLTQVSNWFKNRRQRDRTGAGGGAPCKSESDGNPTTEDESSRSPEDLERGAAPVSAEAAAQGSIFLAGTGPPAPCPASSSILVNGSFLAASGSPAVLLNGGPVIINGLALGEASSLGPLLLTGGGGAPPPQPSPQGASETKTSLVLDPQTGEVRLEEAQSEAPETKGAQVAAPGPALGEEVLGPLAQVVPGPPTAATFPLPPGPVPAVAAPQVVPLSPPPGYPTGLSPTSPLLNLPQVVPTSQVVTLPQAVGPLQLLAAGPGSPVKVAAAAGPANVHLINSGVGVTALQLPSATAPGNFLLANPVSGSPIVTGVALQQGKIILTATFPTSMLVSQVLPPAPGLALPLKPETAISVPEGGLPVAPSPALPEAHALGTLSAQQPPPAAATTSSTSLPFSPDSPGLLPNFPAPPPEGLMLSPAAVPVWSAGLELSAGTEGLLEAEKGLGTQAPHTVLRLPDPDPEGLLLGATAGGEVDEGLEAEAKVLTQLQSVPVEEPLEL
Chain of UniProt Q15544 (Q15544 whole entry, looked up): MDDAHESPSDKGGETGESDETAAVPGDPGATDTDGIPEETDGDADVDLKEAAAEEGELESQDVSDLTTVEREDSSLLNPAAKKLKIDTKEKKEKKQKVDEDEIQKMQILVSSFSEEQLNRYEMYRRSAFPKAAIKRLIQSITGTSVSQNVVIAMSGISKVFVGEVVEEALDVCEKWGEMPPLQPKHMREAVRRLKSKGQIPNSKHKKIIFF
Chain of UniProt Q13487 (Q13487 whole entry, looked up): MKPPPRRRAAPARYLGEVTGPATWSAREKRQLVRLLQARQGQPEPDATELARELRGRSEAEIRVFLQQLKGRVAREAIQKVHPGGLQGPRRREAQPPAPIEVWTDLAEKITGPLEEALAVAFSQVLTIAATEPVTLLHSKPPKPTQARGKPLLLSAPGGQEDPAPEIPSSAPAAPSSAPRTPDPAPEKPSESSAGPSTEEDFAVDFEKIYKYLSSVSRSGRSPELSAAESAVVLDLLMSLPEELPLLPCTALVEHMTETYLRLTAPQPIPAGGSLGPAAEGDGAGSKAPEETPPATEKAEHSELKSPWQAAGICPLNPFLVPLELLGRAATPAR
Chain of UniProt Q96CQ1 (Q96CQ1 whole entry, looked up): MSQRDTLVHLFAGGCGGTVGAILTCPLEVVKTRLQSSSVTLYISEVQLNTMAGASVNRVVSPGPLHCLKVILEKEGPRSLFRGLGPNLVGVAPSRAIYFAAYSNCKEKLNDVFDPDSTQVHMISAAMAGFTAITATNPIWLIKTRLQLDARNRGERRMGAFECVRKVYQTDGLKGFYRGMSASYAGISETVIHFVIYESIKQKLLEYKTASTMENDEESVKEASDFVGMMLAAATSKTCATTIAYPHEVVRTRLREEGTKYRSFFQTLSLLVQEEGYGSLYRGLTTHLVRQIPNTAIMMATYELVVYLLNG
Chain of UniProt Q13309 (Q13309 whole entry, looked up): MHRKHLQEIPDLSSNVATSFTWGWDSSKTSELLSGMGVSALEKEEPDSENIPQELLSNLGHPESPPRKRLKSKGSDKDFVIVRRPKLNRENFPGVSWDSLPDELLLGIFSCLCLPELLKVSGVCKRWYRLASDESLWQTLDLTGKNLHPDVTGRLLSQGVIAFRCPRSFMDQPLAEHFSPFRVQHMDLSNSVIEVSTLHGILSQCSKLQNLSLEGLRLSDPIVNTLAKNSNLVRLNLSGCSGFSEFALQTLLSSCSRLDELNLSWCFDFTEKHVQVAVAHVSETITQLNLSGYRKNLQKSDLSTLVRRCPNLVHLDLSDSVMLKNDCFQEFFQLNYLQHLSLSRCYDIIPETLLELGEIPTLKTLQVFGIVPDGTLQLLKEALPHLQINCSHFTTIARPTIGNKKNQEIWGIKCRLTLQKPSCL
Chain of UniProt P12931 (P12931 whole entry, looked up): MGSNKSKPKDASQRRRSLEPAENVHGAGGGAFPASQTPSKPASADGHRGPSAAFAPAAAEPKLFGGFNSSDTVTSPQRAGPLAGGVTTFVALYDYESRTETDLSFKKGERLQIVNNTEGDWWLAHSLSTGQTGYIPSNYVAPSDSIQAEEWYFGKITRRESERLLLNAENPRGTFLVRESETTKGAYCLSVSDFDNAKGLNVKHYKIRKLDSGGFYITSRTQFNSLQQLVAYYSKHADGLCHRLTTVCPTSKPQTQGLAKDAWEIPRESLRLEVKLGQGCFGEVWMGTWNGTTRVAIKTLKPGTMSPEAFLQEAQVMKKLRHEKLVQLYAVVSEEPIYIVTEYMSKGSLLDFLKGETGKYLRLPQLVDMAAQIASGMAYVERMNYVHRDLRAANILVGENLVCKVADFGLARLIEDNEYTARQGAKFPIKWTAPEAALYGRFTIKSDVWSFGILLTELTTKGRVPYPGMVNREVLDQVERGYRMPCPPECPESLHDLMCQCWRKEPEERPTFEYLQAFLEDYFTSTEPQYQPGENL
Chain of UniProt O95793 (O95793 whole entry, looked up): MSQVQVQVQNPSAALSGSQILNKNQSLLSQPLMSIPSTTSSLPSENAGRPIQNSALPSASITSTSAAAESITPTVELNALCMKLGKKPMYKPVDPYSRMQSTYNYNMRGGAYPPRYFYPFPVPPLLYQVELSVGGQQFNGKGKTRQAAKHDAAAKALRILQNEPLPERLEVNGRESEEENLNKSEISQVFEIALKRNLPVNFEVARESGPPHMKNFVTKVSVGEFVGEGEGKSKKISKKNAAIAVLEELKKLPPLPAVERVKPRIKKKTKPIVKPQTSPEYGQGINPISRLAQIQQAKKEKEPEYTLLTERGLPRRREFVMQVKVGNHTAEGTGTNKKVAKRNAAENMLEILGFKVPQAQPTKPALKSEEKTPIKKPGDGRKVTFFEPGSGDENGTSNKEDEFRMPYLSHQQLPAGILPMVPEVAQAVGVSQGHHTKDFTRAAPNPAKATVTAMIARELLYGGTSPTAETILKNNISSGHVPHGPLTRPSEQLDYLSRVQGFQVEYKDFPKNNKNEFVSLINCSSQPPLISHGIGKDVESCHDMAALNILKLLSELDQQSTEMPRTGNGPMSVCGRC
Chain of UniProt P49675 (P49675 whole entry, looked up): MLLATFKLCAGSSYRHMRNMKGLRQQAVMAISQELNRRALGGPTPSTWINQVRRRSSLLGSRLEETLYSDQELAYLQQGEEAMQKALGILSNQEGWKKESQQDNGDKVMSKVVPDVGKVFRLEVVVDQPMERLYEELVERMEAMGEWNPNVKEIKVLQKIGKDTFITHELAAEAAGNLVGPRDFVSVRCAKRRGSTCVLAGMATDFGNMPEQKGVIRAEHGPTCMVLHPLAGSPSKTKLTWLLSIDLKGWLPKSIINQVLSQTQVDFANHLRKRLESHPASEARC
Chain of UniProt Q15464 (Q15464 whole entry, looked up): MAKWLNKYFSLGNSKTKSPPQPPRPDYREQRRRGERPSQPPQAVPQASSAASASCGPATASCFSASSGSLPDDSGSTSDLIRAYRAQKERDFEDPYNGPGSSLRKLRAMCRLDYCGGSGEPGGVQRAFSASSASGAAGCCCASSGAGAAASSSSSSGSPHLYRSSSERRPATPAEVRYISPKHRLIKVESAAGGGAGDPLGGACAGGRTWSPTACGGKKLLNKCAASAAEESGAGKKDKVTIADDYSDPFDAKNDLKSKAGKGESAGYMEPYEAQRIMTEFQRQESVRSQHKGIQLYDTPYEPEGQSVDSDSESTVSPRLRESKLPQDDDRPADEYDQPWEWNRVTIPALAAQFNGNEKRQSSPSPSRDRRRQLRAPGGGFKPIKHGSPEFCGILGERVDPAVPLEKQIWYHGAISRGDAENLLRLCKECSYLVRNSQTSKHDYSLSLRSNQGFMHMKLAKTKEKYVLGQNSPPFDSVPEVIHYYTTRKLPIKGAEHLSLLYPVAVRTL
Chain of UniProt O00161 (O00161 whole entry, looked up): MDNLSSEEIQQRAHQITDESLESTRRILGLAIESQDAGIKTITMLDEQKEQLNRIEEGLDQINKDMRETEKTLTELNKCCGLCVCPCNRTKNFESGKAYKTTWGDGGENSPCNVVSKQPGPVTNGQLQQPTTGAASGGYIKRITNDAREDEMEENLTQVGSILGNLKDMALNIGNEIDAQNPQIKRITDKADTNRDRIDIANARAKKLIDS

With SIN3B (UniProt O75182), the log2 fold change in experiment [1] was -0.129; in experiment [2], 0.052.
Take SKP2 (UniProt Q13309): the values for the log2 fold change in experiment [1], in experiment [3] and in experiment [2] were -0.015, -0.003 and 0.001, respectively.
Take SNAPC2 (UniProt Q13487): the log2 fold change in experiment [4] is 0.107; in experiment [5], 0.302; in experiment [3], 0.101; in experiment [2], 0.004.
STK26 isoform 3 (UniProt Q9P289): the log2 fold change in experiment [3] is 0.166.
As for SLC30A6 isoform 2 (UniProt Q6NXT4), the log2 fold change was 0.033 in experiment [4], -0.046 in experiment [5], 0.116 in experiment [1] and -0.059 in experiment [2].
In the case of STAU1 isoform 3 (UniProt O95793), the log2 fold change was 0.19 in experiment [4], 0.043 in experiment [5] and 0.081 in experiment [2].
As for TAF11 (UniProt Q15544), the log2 fold change in experiment [1] was 0; in experiment [3], -0.16; in experiment [2] it was -0.073.
With SIX5 (UniProt Q8N196), the log2 fold change in experiment [4] was -0.011; in experiment [5] it was 0.034; in experiment [3], -0.037; in experiment [2], 0.209.
In the case of SMARCA4 isoform 4 (UniProt P51532), the log2 fold change in experiment [3] is -0.007; in experiment [2], 0.131.
With SRC isoform 2 (UniProt P12931), the log2 fold change in experiment [4] is -0.052; in experiment [5] it was -0.412 (active); in experiment [3], -0.105; in experiment [2], 0.017.
Turning to SHB (UniProt Q15464), the log2 fold change in experiment [3] was 0.033; in experiment [2] it was 0.086.
For SHC1 (UniProt P29353), in experiment [2], the log2 fold change was 0.201.
Take STAR (UniProt P49675): the log2 fold change in experiment [1] was 0.048; in experiment [3], -0.077; in experiment [2], -0.028.
Take SLC25A36 (UniProt Q96CQ1): the log2 fold change in experiment [1] is 0.013; in experiment [3], 0.035; in experiment [2], 0.
In the case of SNAP23 isoform 2 (UniProt O00161), the log2 fold change in experiment [1] was 0.045; in experiment [2], -0.038.

For the origin of these results see the supplement of paper PMC10849652.
